Screens from PubChem.
EBV LMP1 NFkB – reduces LMP1-driven NF-kappaB luciferase signal | AID 504558 | LMP1-induced NF-kappaB luciferase reporter cells, luminescence | inhibition, % at 12.5 µM | hit rate 0.69% among 350,000; in the data active = inhibition above about 41%; inconclusive = no clear call, values can overlap the other calls;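 also: 0% = neutral control wells and 100% = reference inhibitor control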
Shn3 inh set2 – reduces Shn3 3'UTR luciferase signal in osteoblasts; inhibition, % at 12.5 µM; Clone20 osteoblast Shn3 3'UTR firefly luciferase, 24 h; AID 588674; hit rate 0.52% among 360,000;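 active = mean inhibition of at least 75% with every replicate also reaching 75%; inconclusive = mean inhibition at least 75% but some replicate below; inactive = mean inhibition below 75%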;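 also: 0% = median of neutral control wells and 100% = pilot-screen positive control compound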
697 NFkB inh – inhibitors of the PMA/ionomycin-induced NF-kB reporter in 697 B cells; 697 B-cell NF-kB luciferase reporter, 16 h; inhibition, % at 4 µM; hit rate 0.33% among 330,000; AID 435022; in the data active = inhibition above about 35%
MITF TRPM1 inh – reduces MITF-dependent TRPM1 promoter luciferase signal; SK-MEL-5 TRPM1 promoter luciferase, 24 h; inhibition, % at 12.5 µM; hit rate 0.83% among 330,000; AID 488899;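 active = mean inhibition across replicates of 60% or more, whatever share of single replicates reaches that level; inconclusive = some that reach 60%, reason not given; inactive = mean inhibition across replicates below 60%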
Jurkat NFkB inh – lowers PMA/ionomycin-induced NF-kB signal in Jurkat cells | inhibition, % at 4 µM | hit rate 0.53% among 330,000 | PMA/ionomycin-induced NF-kB luciferase reporter, luminescence | AID 435003; in the data active = inhibition above about 50%
Gli-Sufu block – Gli-Sufu pathway antagonism; Sufu-KO-LIGHT fibroblasts, Gli luciferase reporter luminescence; inhibition, % at 5 µM; AID 588413; hit rate 0.74% among 340,000;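 active = inhibition above about 55%, limit read from the data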;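 also: 0% = DMSO-treated cells and 100% = wells with medium but no cells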
* marks the source's active call; other numbers are inactive results; ? = inconclusive; / = not tested or not shown. This is a sample that favours compounds with a hit; in the whole collection about 2.3% have one here.

SMILES	EBV LMP1 NFkB	Shn3 inh set2	697 NFkB inh	MITF TRPM1 inh	Jurkat NFkB inh	Gli-Sufu block
COc1ccccc1-c1ccccc1C1=CC(=O)CC(C)(C)C1=O	61.4*	10.7	/	/	/	/
Cc1ncoc1C(=O)N1CCCC(C(=O)c2cccc3ccccc23)C1 (configuration not stated)	3.7	-2.7	13.8	-0.8	1.2	5.8
O=C1C=CC(=C(c2ccc(O)cc2)c2ccc(O)cc2)C=C1	-45.3	-22.8	-146.9	83.5*	-9.8	1.5
O=C(NC1=C(Nc2ccc(Cl)cc2)C(=O)c2ccccc2C1=O)c1ccccc1	-1.6	-14.3	14.2	72.1*	5.6	19.2
COc1ccc(/C=C/C(=O)NC(=S)NNC(=O)c2cccnc2)cc1	-8.2	-5.4	-17.4	-3.2	-0.2	-2.4
CN(Cc1ccccc1Cl)C(=O)C1CCC(=O)N(C2CCCCCC2)C1 (configuration not stated)	-3.1	2.6	-1.7	3.8	-6.5	16.5
COc1ccc(CCNC(=O)c2cc3c(=O)n4cccc(C)c4nc3n(CCCN3CCOCC3)c2=N)cc1	-42.1	22.4	-27.1	72.6*	7.6	15.3
Cc1ccc(S(=O)(=O)c2ccc([N+](=O)[O-])o2)cc1	?	95.0*	/	95.5*	/	14.9
O=C(Nc1cc(Cl)cc(Cl)c1)C(NCC1CCCO1)c1ccccc1 (configuration not stated)	9.7	-7.5	17.2	-6.8	-1.9	14.6
O=C(NC(=O)c1ccccc1)Nc1ccccn1	71.3*	60.6	-28.2	81.3*	17.2	/
CN(C)C1=C(Cl)C(=O)N(c2ccc(Cl)c(Cl)c2)C1=O	-3.6	-15.5	2.6	11.4	12.0	5.6
Clc1cccc(OCCCN2CCCC2)c1Cl	15.3	-17.3	-6.4	3.8	-3.3	20.5
C#CCCc1ccccc1/C=[N+](/C)[O-]	2.6	5.1	4.1	65.5*	-20.3	-1.1
O=C(Nc1ncc(Cc2cccc(Cl)c2)s1)c1cccs1	-43.4	-3.0	-117.9	-62.1	-39.8	-25.1
COc1ccc(C2NC(=O)Cc3cc(OC)c(OC)cc32)cc1OC (configuration not stated)	-4.8	14.2	14.5	7.2	4.5	3.6
N=c1c(C(=O)NCc2ccccc2)cc2c(=O)n3ccccc3nc2n1CCCN1CCOCC1	-7.1	2.9	-13.6	-2.5	34.8	4.5
O=C(Nc1ccc(F)cc1)Nc1ccc(N2CCCC2)c(S(=O)(=O)Nc2ccccc2Cl)c1	14.0	77.7	-1.1	74.7*	-16.5	18.8
COCCOC(=O)c1c(C)oc2ccc(O)c(CN3CCC(C)CC3)c12 (tested in a mixture with another compound)	8.1	92.9*	/	-7.1	/	10.2
O=C(NC12CC3CC(CC(C3)C1)C2)c1ccc([N+](=O)[O-])o1	-2.2	-1.7	11.4	62.7*	13.5	-13.7
O=C(C[n+]1cc(-c2ccc(Cl)cc2)n2c1CCCCC2)c1ccccc1	-3.2	-10.6	-20.8	0.2	-7.0	25.3
C=C(CN(C)C)C(=O)c1ccc(C)cc1C	-8.5	96.7*	/	108.9*	/	0.1
CCOc1ccc2[nH]c(C(=O)N/N=C/c3ccc(OC)cc3)cc2c1	7.8	4.4	-9.0	15.6	47.1	7.9
O=[N+]([O-])c1cc2no[n+]([O-])c2cc1N1CCCCC1	-75.6	-23.2	/	79.7*	/	-9.6
O=C1C=C(c2cccs2)C[C@H](c2ccccc2)[C@H]1n1nnc([N+](=O)[O-])n1	-176.8	21.8	20.3	7.2	-10.3	-0.5
N=c1oc2ccccc2cc1C(=O)Nc1ccc(F)cc1	-26.7	-60.6	/	7.7	/	-89.4
COc1ccc(NC(=O)/C(Cl)=C(/Cl)S(=O)(=O)Cc2ccccc2)cn1	90.0*	97.3*	/	94.4*	/	19.6
O=C(CSc1ncc(-c2ccc(F)cc2)[nH]1)Nc1cccc(O)c1	-3.8	-2.8	-0.9	-11.9	1.9	1.6
COc1cccc(/C=N/NC(=O)N/N=C/c2cccc(OC)c2O)c1O	30.9	65.8	-40.3	-5.5	23.0	-0.5
COc1cc(NC(=O)c2cc3c(Cl)nc4ccccc4c3s2)cc(OC)c1OC	34.1	94.2*	24.2	-11.2	14.1	32.5
